Results as given in PubChem BioAssay AID1159580 (chemical genetic matrix, 2015).
The whole screen tested about 5,500 compounds, of which about 2,000 (36%) were called active. About 18% were inconclusive and are not listed. Cut-off read from the data, not from the text of the source: active = normalized growth mostly below about 0.91 (no sharp cut-off); inconclusive = no clear call, values can overlap the other calls; inactive = mostly above about 0.92. The list shows a part of the results.

Assay: chemical genetic growth profiling, strain panel (AID 1159580);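 note: tested at 20 µM; growth read once vehicle control cultures reached saturation at 30 °C; 1 = growth at the plate median or of vehicle wells; lower values mean less growth of the strain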
Conditions: S. cerevisiae deletion strains, growth OD

Measured: normalized growth

Cc1sc2ccccc2c1CC1=NCCN1
inactive: locus YAL040C, strain CLN3, hits give low values 0.972 | locus YCL061C, strain MRC1 (second series), hits give low values 0.993 | locus YDR150W, strain NUM1, hits give low values 0.995 | locus YER002W, strain NOP16, hits give low values 0.988 | locus YGR078C, strain PAC10, hits give low values 1 | locus YJR075W, strain HOC1, hits give low values 1.01 | locus YMR263W, strain SAP30, hits give low values 1 | locus YNL175C, strain NOP13, hits give low values 1.03 | locus YNL197C, strain WHI3, hits give low values 1 | locus YNL224C, strain SQS1, hits give low values 1 | locus YOR083W, strain WHI5 (second series), hits give low values 0.982 | locus YPL241C, strain CIN2, hits give low values 1
